Active and inactive are the calls of the source. The call rests on the fitted dose curve; in most records, active means well fitted curve in the direction sought with a large enough effect in the repeat runs; inconclusive means weak or mixed curves; inactive means flat fitted curve, though single readings scatter.
Test: qHTS assay to test for compound auto fluorescence at 535 nm (green) in HepG2 cells (AID 720675)
Details: green autofluorescence 485/535 nm, 1 h; series mostly up to 91.3 µM; fluorescence, % of fluorescein control: at the top concentration
Source text: National Center for Advancing Translational Sciences [NCATS]
NIH Chemical Genomics Center [NCGC]
U.S. Environmental Protection Agency [EPA]
National Institutes of Environmental Health Sciences [NIEHS]
National Toxicology Program [NTP]
U.S. Food and Drug Administration [FDA]
Compound auto fluorescence often interferes with screening of the compound library against various biological targets and signaling pathways. Some of these compounds may have fluorophoric properties. Such properties may interfere with the assay outputs resulting in false positives and/or negatives. To decrease such complications and ensure the compound activities are relevant in terms of biological response, the Tox21 10K compound library was screened for auto fluorescence.
From the fluorophores used as reporter signals in our screening assays, the auto fluorescence equivalencies of compounds against three fluorophores have been evaluated: Triamterene, Fluorescein and Rose Bengal sodium for blue, green and red fluorescence, respectively. The fluorescence intensities were measured using Excitation/Emission wavelengths at 405/460nm, 485/535nm and 540/590nm for blue, green and red labels, respectively. This assay includes the green fluorescence data.
Tox21 Assay Protocol Summary:
2,000 HepG2 cells in 5 uL of culture medium (MEM containing 10% FBS) per well were dispensed into black wall/clear bottom 1536-well plates using a Multidrop Combi Dispenser (ThermoFisher Scientific, Waltham, MA). The assay plates were incubated overnight at 37 C to allow cell attachment to the well bottom, followed by the transfer of 23 nL compound or DMSO vehicle by a pintool work station (Kalypsys , San Diego, CA). After the assay plates were incubated for 1 hr at 37 C and 5% CO2, fluorescence intensities in the assay plates were measured by an Envision (PerkinElmer, Shelton, CT) plate reader using three labels for measuring blue, green and red fluorescence at […] 460, 535 and 590 nm respectively.
In the case of `O=c1c(-c2ccccc2)c1-c1ccccc1`, the “fluorescence, % of fluorescein control” value is reported as -0.187% [at 46 µM] (inactive).
With `Cc1cc(O)c2ccccc2c1O` the “fluorescence, % of fluorescein control” value was 0.0113% [at 46 µM] (inactive).
For `[Cl][Bi]([Cl])([c]1ccccc1)([c]1ccccc1)[c]1ccccc1`, the “fluorescence, % of fluorescein control” value was -0.0009% (inactive).
In the case of `NNC(=O)c1cccc(C(=O)NN)c1`, the “fluorescence, % of fluorescein control” value is reported as -0.0613% (inactive).
With `COc1c(C)c2c(c(O)c1C/C=C(\C)CCC(=O)O)C(=O)OC2` the fluorescence, % of fluorescein control was 0.0327% [at 18.6 µM] (inactive).
With `Nc1ccc2cc(S(=O)(=O)O)cc(O)c2c1N=Nc1ccccc1C(F)(F)F` the “fluorescence, % of fluorescein control” value was -0.249% (inactive).
In the case of `COc1ccc(C(=O)/C(Br)=C\C(=O)O)cc1`, the Potency is reported as “inactive”.
In the case of `C[C@@H](NCCCc1cccc(C(F)(F)F)c1)c1cccc2ccccc12`, the “fluorescence, % of fluorescein control” value is reported as 0.055% [at 46 µM] (inactive).
For `CN1CCC(Nc2ncc3ncnc(Nc4ccc(F)c(Cl)c4)c3n2)CC1`, the “fluorescence, % of fluorescein control” value was 0.0071% [at 46 µM] (inactive).
In the case of `CCC(C)(C)C1CCCCC1OC(C)=O` (stereo not given), the “fluorescence, % of fluorescein control” value is reported as -0.0075% (inactive).
For `Cc1cc(N)c(S(=O)(=O)O)cc1Cl`, the “fluorescence, % of fluorescein control” value was 0.114% [at 95.7 µM] (inactive).
In the case of `NC(=O)CC[C@@H]1NC(=O)[C@H](Cc2ccccc2)NC(=O)[C@H](Cc2ccc(O)cc2)NC(=O)CCSSC[C@@H](C(=O)N2CCC[C@H]2C(=O)N[C@@H](CCCN=C(N)N)C(=O)NCC(N)=O)NC(=O)[C@H](CC(N)=O)NC1=O`, the Potency is reported as “inactive”.
In the case of `CC/C(=C(\c1ccc(O)cc1)c1ccc(OCCN(C)C)cc1)c1ccccc1`, the “fluorescence, % of fluorescein control” value is reported as 0.01% [at 95.7 µM] (inactive).
With `C[C@H](CCC(=O)O)[C@H]1CC[C@H]2[C@@H]3CC[C@@H]4C[C@H](O)CC[C@]4(C)[C@H]3CC[C@]12C` the Potency was “inactive”.
In the case of `CC(=O)SC[C@@H](Cc1ccccc1)C(=O)NCC(=O)OCc1ccccc1`, the fluorescence, % of fluorescein control is reported as 0.0221% [at 18.6 µM] (inactive).
In the case of `COc1ccc(-c2ccc3cc(C(=O)O)ccc3c2)cc1C12CC3CC(CC(C3)C1)C2`, the “fluorescence, % of fluorescein control” value is reported as -0.0011% [at 46 µM] (inactive).
For `Nc1ccc(N)c2ccccc12`, the Potency was 8.91 µM (active).
With `CCCCCCOC(=O)c1ccc(O)cc1` the Potency was “inactive”.
For `C[C@@H]1C[C@H]2[C@@H]3CCC4=CC(=O)C=C[C@]4(C)[C@@]3(Cl)[C@@H](O)C[C@]2(C)[C@@]1(OC(=O)c1ccco1)C(=O)CCl`, the fluorescence, % of fluorescein control was 0.0009% [at 18.6 µM] (inactive).
With `CNc1ccc(O)cc1` the “fluorescence, % of fluorescein control” value was 0.27% (inactive).
In the case of `Oc1ccc(Cl)cc1Sc1cc(Cl)ccc1O`, the Potency is reported as “inactive”.
With `CCC1=C[C@@H]2CN(C1)Cc1c([nH]c3ccccc13)[C@@](C(=O)OC)(c1cc3c(cc1OC)N(C)[C@H]1[C@@](O)(C(=O)OC)[C@H](OC(C)=O)[C@]4(CC)C=CCN5CC[C@]31[C@@H]54)C2` the “fluorescence, % of fluorescein control” value was -0.182% [at 46 µM] (inactive).
With `Cc1ccc2oc(CN(Cc3ccccc3)C(=O)Nc3c(F)cc(F)cc3F)c(-c3ccc(Cl)cc3)c2c1` the “fluorescence, % of fluorescein control” value was 0.1% (inactive).
For `OCCN1CCN(CC/C=C2/c3ccccc3Sc3ccc(C(F)(F)F)cc32)CC1`, the “fluorescence, % of fluorescein control” value was 0.0309% [at 46 µM] (inactive).
In the case of `O=C(Nc1cccc([N+](=O)[O-])c1)c1cc2ccccc2cc1O`, the “fluorescence, % of fluorescein control” value is reported as -0.0725% (inactive).
In the case of `c1cc(C(c2ccc(OCC3CO3)cc2)c2ccc(OCC3CO3)cc2)ccc1OCC1CO1` (stereo not given), the “fluorescence, % of fluorescein control” value is reported as -0.0041% (inactive).
For `CCOC(=O)O[C@]1(C(=O)OCCl)CC[C@H]2[C@@H]3CCC4=CC(=O)C=C[C@]4(C)[C@H]3[C@@H](O)C[C@@]21C`, the “fluorescence, % of fluorescein control” value was 0.001% [at 46 µM] (inactive).
In the case of `CCCCN(CCCC)C(=O)N(CCCC)CCCC`, the “fluorescence, % of fluorescein control” value is reported as -0.0005% (inactive).
In the case of `CNCc1cc(F)ccc1Oc1ccc(Cl)c(Cl)c1`, the “fluorescence, % of fluorescein control” value is reported as 0.0691% (inactive).
In the case of `Clc1ccccc1C(c1ccccc1)(c1ccccc1)n1ccnc1`, the Potency is reported as “inactive”.
In the case of `Oc1ccc2cc(SSc3ccc4cc(O)ccc4c3)ccc2c1`, the Potency is reported as “inactive”.
With `Cc1cc(O)c(C(C)(C)C)cc1Sc1cc(C(C)(C)C)c(O)cc1C` the “fluorescence, % of fluorescein control” value was 0.18% (inactive).
With `Fc1ccc(C(c2ccc(F)cc2)N2CCN(C/C=C/c3ccccc3)CC2)cc1` the “fluorescence, % of fluorescein control” value was -0.0318% [at 46 µM] (inactive).
In the case of `CC(=O)OCC(C)OC(C)=O` (stereo not given), the “fluorescence, % of fluorescein control” value is reported as -0.202% (inactive).
In the case of `CCCCCCCCOc1ccccc1C(=O)Nc1ccc(C(=O)OCC[N+](C)(CC)CC)cc1`, the “fluorescence, % of fluorescein control” value is reported as 0.101% [at 46 µM] (inactive).
For `Cc1ccc(-n2nc(C(C)(C)C)cc2NC(=O)Nc2ccc(OCCN3CCOCC3)c3ccccc23)cc1`, the “fluorescence, % of fluorescein control” value was 0.776% [at 46 µM] (inactive).
In the case of `CC(C)c1ccc2c(c1)CC[C@H]1[C@](C)(CN)CCC[C@]21C`, the “fluorescence, % of fluorescein control” value is reported as -0.0001% (inactive).
For `CC(NN)c1ccccc1` (stereo not given), the “fluorescence, % of fluorescein control” value was -0.0766% [at 46 µM] (inactive).
In the case of `CCN(CCC#N)c1ccc(N=Nc2c(Cl)cc([N+](=O)[O-])cc2Cl)cc1`, the “fluorescence, % of fluorescein control” value is reported as -0.0047% (inactive).
For `CC1=NC(C)OC1C` (stereo not given), the “fluorescence, % of fluorescein control” value was 0.0346% (inactive).

From PubChem BioAssay (Tox21)
On the % scale 0 is the no-effect control and ±100 the full control effect; potency means the concentration at half of the fitted maximal effect.
